Hits are enriched below; roughly 21% of the tested compounds scored in any of these assays.
CHX counter – counter-screen hit for Shiga toxin inhibitors, cycloheximide; cell reporter, cycloheximide protein synthesis inhibition counterscreen; max response, %; hit rate 12% among 300,000; in the data active = max response mostly above about 13%, no sharp cut-off; inactive = mostly below about 14%; also: read at 38.3 µM for the half of the compounds with a filed dose; 0% is about no effect
Pf growth 96h – P. falciparum growth inhibition at 96 hour, primary screen for plastid delayed-death inhibitors | P. falciparum luciferase reporter growth, 96 h | Potency, µM (doses to about 28.7 µM), for the others: top-dose activity change, negative = inhibition, most hits filed as inhibitors | hit rate 6.9% among 320,000; also: potency is read from the fitted curve at half-maximal effect; % is scaled to controls: 0 for no effect and ±100 for the full control effect
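96 h incubation, 37 C, 5% CO2, of luciferase-reporter P. falciparum-infected RBCs (2% hematocrit, 0.05% parasitemia final) with test compounds; endpoint luminescence.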
Shiga toxin inh – inhibitors of Shiga toxin in Vero cells. Vero cells, Shiga toxin protein synthesis inhibition reporter. inhibition, % at 38.7 µM. hit rate 9.2% among 290,000. AID 2315; in the data active = inhibition mostly above about 28%, no sharp cut-off; inactive = mostly below about 43%; also: 0% is about no effect
Pf growth 48h – P. falciparum growth inhibition at 48 hours (one generation); P. falciparum luciferase growth in erythrocytes, 48 h; Potency, µM (highest dose often 28.7 µM), inactives show at the highest dose activity change, negative = inhibition, usual class: inhibitors; hit rate 5.9% among 310,000; AID 504832; also: potency is read from the fitted curve at half-maximal effect; % is scaled to controls: 0 for no effect and ±100 for the full control effect
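A one-generation exposure of luciferase-tagged malaria parasites in RPMI 1640/Albumax erythrocyte culture, 37 C and 5% CO2. Inhibition is inferred from decreased luminescence after adding detection reagent.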
Sm TGR block – S. mansoni TGR enzyme inhibition; purified TGR, DTNB reduction, TNB absorbance 405 nm; Potency, µM (doses to about 114 µM), without a hit: at the top dose activity change, negative = inhibition, usual class: inhibitors; hit rate 3% among 360,000; AID 485364; also: potency is read from the fitted curve at half-maximal effect; % is scaled to controls: 0 for no effect and ±100 for the full control effect; nearly all actives have a fitted effect of over 60% in size
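TGR 20 nM + NADPH 100 uM (dispensed conc.), cpd preinc 15 min RT; start with NADPH (500 uM addition) then DTNB (15 mM addition). Kinetic TNB absorbance, 405 nm filter. Four-parameter Hill fit across titration.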
NS1 inh – blocks influenza NS1 protein function. Potency, µM (highest dose often 46.1 µM), without a hit: at the top dose activity, positive = more growth. hit rate 0.4% among 270,000. AID 2326; calls by dose curve; also: potency is read from the fitted curve at half-maximal effect; actives are rising curves; nearly all actives have a fitted effect of over 50% in size
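OD600 was taken as the measure of yeast growth restored by compound in an NS1-expressing S. cerevisiae strain. Cells had been washed out of glucose medium and diluted 1:100 into galactose -URA medium, pH 6.0.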
An asterisk follows results filed as active. Unless noted, calls follow the shape of the dose curve; as a rule, active = well fitted curve in the direction sought with a large enough effect; inconclusive = small, poorly fitted or top-dose-only effect, or another doubt; inactive = no such curve, though single readings can be large; an effect the other way counts as inactive or inconclusive.

`Cc1ccc(NC(=S)NCCCN2CCOCC2)cc1C` gave CHX counter 3.5, Pf growth 96h -13.2%, Shiga toxin inh -9.4, Pf growth 48h 20.1%, Sm TGR block inconclusive and NS1 inh 9.1%.
Screening CCOC(=O)[C@H]1[C@H]2COc3cc(OC)ccc3[C@@H]2N2C(=O)c3cc(F)c(F)cc3NC(=O)[C@@]12C returned Pf growth 96h 13.1µM*, Pf growth 48h inconclusive and Sm TGR block 0.0%.
COc1ccc(CC2(CO)CCN(Cc3nc(C(C)C)cs3)CC2)cc1 was read as CHX counter -2.1, Pf growth 96h inconclusive, Shiga toxin inh -12.8, Pf growth 48h inconclusive, Sm TGR block -8.5% and NS1 inh -0.2%.
CC(C)(C)NC(=O)c1cc(-c2ccccc2)n[nH]1 was read as CHX counter 3.7, Pf growth 96h inconclusive, Shiga toxin inh 11.0, Pf growth 48h 82.7% and Sm TGR block 4.9%.
Screening Cc1ccc(CNC(=O)c2ccc(N3CCC4(CC3)CC(c3cccc(Br)c3)=NO4)c(NC(=O)c3ccco3)c2)cc1 returned Pf growth 96h 3.7µM*, Pf growth 48h 1.65µM* and Sm TGR block -15.2%.
Screening Cc1ccc(C)c(N(CC(=O)NCCSCc2ccco2)S(C)(=O)=O)c1 returned CHX counter -1.1, Pf growth 96h inconclusive, Shiga toxin inh 26.7, Pf growth 48h inconclusive, Sm TGR block 20µM* and NS1 inh inconclusive.
`COc1ccccc1N1CCN(C(=O)c2ccc(-c3ccccc3)cc2)CC1` gave CHX counter 20.4*, Pf growth 96h 54.0%, Shiga toxin inh 34.1, Pf growth 48h 27.5%, Sm TGR block -4.2% and NS1 inh -60.5%.
CCC(=O)OCCCNc1nc(-c2ccc(Cl)cc2)nc2ccccc12 was read as Sm TGR block 2.0%.
Screening Cc1noc(NS(=O)(=O)c2ccc(N/C=C\C(=O)c3cccs3)cc2)c1C returned CHX counter 42.6*, Pf growth 96h -13.7%, Shiga toxin inh 93.7*, Pf growth 48h 10.6% and NS1 inh -8.8%.
N/C(=N\OC(=O)c1ccc(Cl)cc1)c1nonc1N was read as CHX counter 44.3*, Pf growth 96h 43.0%, Shiga toxin inh 78.5*, Pf growth 48h 36.7%, Sm TGR block 5.0% and NS1 inh -8.3%.
For CCOC(=O)NNC(=S)Nc1c(C)n(C)n(-c2ccccc2)c1=O the results were CHX counter -0.8, Pf growth 96h 47.9%, Shiga toxin inh -4.2, Pf growth 48h 51.8%, Sm TGR block 7.8% and NS1 inh -3.3%.
For CN1CCN(Cc2c(O)ccc3cc(Br)ccc23)CC1 the results were CHX counter 0.6, Pf growth 96h inconclusive, Shiga toxin inh 1.8, Pf growth 48h -12.6% and Sm TGR block 3.55µM*.
`O=C(CN1C(=O)/C(=C\c2cccc(F)c2)Oc2ccccc21)N1CCN(c2ccccn2)CC1` gave CHX counter 10.0, Pf growth 96h inconclusive, Shiga toxin inh -1.8, Pf growth 48h 4.5%, Sm TGR block -3.4% and NS1 inh 8.5%.
Screening CCC(C)N1C(=O)S/C(=C/c2ccc(N3CCOCC3)cc2C)C1=O (centres undefined) returned CHX counter 56.0*, Pf growth 96h 42.0%, Shiga toxin inh 87.0*, Pf growth 48h 42.9%, Sm TGR block 1.7% and NS1 inh 19.4%.
For Cc1cccc(N2CCN(C(=O)C3CCN(c4nnc(-n5cccc5)s4)CC3)CC2C)c1 (centres undefined) the results were CHX counter 4.8, Pf growth 96h inconclusive, Shiga toxin inh -5.2, Pf growth 48h 13.1µM*, Sm TGR block -8.1% and NS1 inh -76.4%.
`O=C(CSc1nnc(-c2ccccc2Br)o1)N1CCOCC1` gave CHX counter 51.4*, Pf growth 96h inconclusive, Shiga toxin inh 70.2*, Pf growth 48h 132.7%, Sm TGR block -11.5% and NS1 inh 1.1%.
`C(=C\c1cc(/C=C/c2ccccc2)ncn1)/c1ccccc1` gave CHX counter 70.8*, Pf growth 96h inconclusive, Shiga toxin inh 82.2*, Pf growth 48h 60.9%, Sm TGR block 1.5% and NS1 inh -4.9%.
For COc1ccc(C)cc1NC(=O)CN1C(=O)C(=O)N(C2CCCC2)C1=O the results were Pf growth 96h -17.6%, Pf growth 48h -16.6% and Sm TGR block 1.6%.
For CCC(=O)N1CCc2cc(S(=O)(=O)NC(C(=O)NCc3ccccc3Cl)C(C)C)ccc21 (centres undefined) the results were Sm TGR block 4.1%.
`CCC(=O)C1=C(c2ccc(C)cc2)N(C(=O)CC)n2c(nnc2C2CCCCC2)S1` gave Sm TGR block 3.4%.
Screening CCOC(=O)N1CCN(C(=O)C(NC(=O)c2ccc(C(C)(C)C)cc2)C(C)C)CC1 (centres undefined) returned Pf growth 96h inconclusive, Pf growth 48h 9.28µM* and Sm TGR block -4.5%.
For Cc1nn(-c2ccccc2)c(Cl)c1/C=N/Nc1ccc(Cl)c(C(=O)O)c1 the results were CHX counter 87.4*, Pf growth 96h 396.8%, Shiga toxin inh 98.3*, Pf growth 48h 245.0%, Sm TGR block -18.4% and NS1 inh 5.8%.
For Cc1ccccc1OCc1nc2ccccc2n1Cc1ccccc1Cl the results were Sm TGR block 11.2%.
O=C(Nc1ccc(Cc2ccncc2)cc1)c1ccc(Br)o1 was read as CHX counter 15.4*, Shiga toxin inh 33.7, Pf growth 48h -1.0%, Sm TGR block -7.5% and NS1 inh -49.0%.
Screening COc1ccc(N(C)C(=O)c2cc3c(s2)-c2ccc(Cl)cc2S(=O)(=O)C3)c(OC)c1 returned CHX counter 9.0, Pf growth 96h 13.1µM*, Shiga toxin inh -9.2, Pf growth 48h inconclusive, Sm TGR block -6.5% and NS1 inh 9.1%.
For COCCNC(=O)c1c(N)sc2c1CCCC2 the results were CHX counter -3.5, Pf growth 96h inconclusive, Shiga toxin inh -17.7, Pf growth 48h 9.28µM*, Sm TGR block inconclusive and NS1 inh 9.1%.
Screening COc1ccc(Cl)cc1N(CC(=O)N(C)C)S(=O)(=O)c1ccc(C)c([N+](=O)[O-])c1 returned CHX counter -6.0, Pf growth 96h 5.6%, Shiga toxin inh -6.7, Pf growth 48h inconclusive and NS1 inh -2.1%.
Screening COc1ccc(S(=O)(=O)N(CCc2ccccc2)CC(=O)Nc2cc(Cl)ccc2C)cc1 returned Sm TGR block -4.0%.
Screening Cc1ccc2nc(NC(=O)CS(=O)(=O)Cc3ccccc3)sc2c1 returned CHX counter 3.7, Pf growth 96h inconclusive, Shiga toxin inh 23.1, Pf growth 48h 36.5%, Sm TGR block 3.9% and NS1 inh -3.1%.
For CC(C)(C)c1ccc(OC(=O)c2ccccc2)cc1 the results were CHX counter -2.0, Pf growth 96h 19.5%, Shiga toxin inh 17.6, Pf growth 48h 62.0%, Sm TGR block 4.3% and NS1 inh 0.3%.

Bioassay records deposited in PubChem by National Center for Advancing Translational Sciences (NCATS).
